From PubChem BioAssay
TGFb inhibitor = TGF-b pathway inhibition; HepG2 CAGA-GFP TGF-b/SMAD3 reporter, GFP fluorescence, 18 h; TGF-beta stimulated, 500 pg/mL final; Potency, µM (doses to about 46.1 µM), for inactives: at the highest dose activity, negative = inhibition, most hits filed as inhibitors; 1.2% of 410,000 active; AID 588855; note: % is set by controls: 0 for no effect and ±100 for the full control effect; nearly all actives have a fitted effect of over 65% in size
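HEPG2 CAGA-GFP reporter cells (1000/well, DMEM with 1% FBS) received compounds, then recombinant TGF-beta at 500 pg/mL final for 18 hours at 37 degrees C. Per-cell GFP summed per well was normalised to unstimulated and stimulated DMSO controls before curve fitting.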
KB-3-1 tox = KB-3-1 parental cell cytotoxicity | 1.4% of 400,000 active | AID 1347075 | Potency, µM (doses to about 46.1 µM), actives largely listed as cytotoxic | KB-3-1 viability, CellTiter-Glo ATP luminescence, 72 h; note: % is set by controls: 0 for no effect and ±100 for the full control effect; nearly all actives have a fitted effect of over 60% in size
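KB-3-1 parental drug-naive adenocarcinoma cells in DMEM/10% FBS, incubated 72 h at 37 C with pin-transferred compounds across a concentration series. Viability by CellTiter-Glo luminescence; concentration-response curves fitted after normalization.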
HT1080 IDH1KD tx = toxicity to HT-1080 IDH1 knockdown cells (counter line); HT-1080 IDH1 knockdown viability, ATP luminescence, 48 h; Potency, µM (series often up to 46.1 µM), inactives show top-dose activity, negative = toxicity, actives largely listed as cytotoxic; 2% of 360,000 active; AID 686971;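 note: 0% = DMSO wells and -100% = cell-free medium wells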
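% activity derives from luminescence (CellTiter-Glo), normalised to DMSO and no-cell wells. HT-1080-IDH1KD cells, 750/well, had 48 h compound exposure at 37 °C.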
HepG2 viability = HepG2 cytotoxicity, counter-screen for TGF-b inhibitors; Potency, µM (titrated, usually from 46.1 µM), without a hit: top-dose activity change, negative = cytotoxicity, actives largely listed as cytotoxic; 0.76% of 410,000 active; AID 588856; HepG2 CAGA-GFP viability, ATP luminescence, 18 h
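CellTiter-Glo luminescence gave cytotoxicity after 18 hours at 37 degrees C. The cells were HepG2 CAGA-GFP in 1% FBS DMEM, stimulated with 500 pg/mL TGF-beta after compound addition. %Activity was normalised to no-cell wells (complete cell-killing) and DMSO (no toxicity), and curves were fitted and classified.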
KB-V1 cytotox = kills drug-selected multidrug resistant KB-V1 cells; 3.4% of 400,000 active; Potency, µM (doses to about 46.1 µM), most hits filed as cytotoxic; KB-V1 MDR cells viability, CellTiter-Glo, 72 h; AID 1347076; note: % is set by controls: 0 for no effect and ±100 for the full control effect; nearly all actives have a fitted effect of over 60% in size
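Cytotoxicity via CellTiter-Glo luminescence after 72 h compound exposure at 37 degrees C. Cells: drug-selected KB-V1 line, DMEM phenol-red free plus 10% FBS. Compounds tested at multiple concentrations; normalized data fitted to concentration-effect curves.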
HT1080-NT tox = kills 2HG-producing HT-1080-NT fibrosarcoma cells; 1.6% of 360,000 active; Potency, µM (titrated, usually from 46.1 µM), without a hit: at the top dose activity, negative = less viability, most hits filed as cytotoxic; HT-1080-NT fibrosarcoma viability, CellTiter-Glo ATP luminescence, 48 h;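 note: NT is the 2HG producing partner of a matched IDH1 knockdown line; 0% = DMSO-treated cells and -100% = media-only wells without cells; nearly all actives have a fitted effect of over 55% in size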
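Fibrosarcoma NT cells, 750 per well in 5% FBS RPMI, were exposed to compound for 48 hours. Viability: CellTiter-Glo luminescence.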
* hit, by the source's call; i = inactive; ? = inconclusive; . = no result shown; ! = repeats disagree; [ ] = another dose, or the depositor's remark. Sampled rows, rich in hits. Any-hit rate of the full collection: about 6.6%. Calls come from the whole dose curve; as a rule, active = well fitted curve in the direction sought with a large enough effect; inconclusive = small, poorly fitted or top-dose-only effect, or another doubt; inactive = no such curve, though single readings can be large; an effect the other way counts as inactive or inconclusive. Potency is the fitted concentration of half-maximal effect.

SMILES | TGFb inhibitor | KB-3-1 tox | HT1080 IDH1KD tx | HepG2 viability | KB-V1 cytotox | HT1080-NT tox
CCN(Cc1ccccc1)S(=O)(=O)c1ccc(-c2coc(C)n2)cc1 | -5% | i | . | -33% | ? | .
O=C(N/N=C\c1cn[nH]c1-c1ccc(Cl)cc1)c1cccs1 | 10µM* | i | -12% | -87% | i | -15%
CC1CCCCN1S(=O)(=O)c1ccc(S(=O)(=O)NCCc2ccncc2)cc1 (centres undefined) | 0% | i | 9% | -6% | 21µM* | ?
CN(C)c1ccc(NC(=O)Cn2c(SCc3ccc(F)cc3)nc3cccnc32)cc1 | ? | . | . | -20% | . | .
Cc1ccc(SCc2[nH]nc3c2C(c2ccco2)C(C#N)=C(N)O3)cc1 (centres undefined) | ? | i | -24% | 13µM* | i | ?
C[C@@H]1C[C@H]2[C@@H]3CCC4=CC(=O)C=C[C@]4(C)[C@@]3(Cl)[C@@H](O)C[C@]2(C)[C@@]1(OC(=O)c1ccco1)C(=O)CCl | -4% | ? | ? | -42% | ? | 16µM*
O=S1(=O)c2ccc(Br)cc2N2CCC[C@@H]2CN1Cc1ccccc1 | ? | ? | 3.7µM* | -22% | i | ?
Cc1nn(-c2ccccc2)c(Cl)c1/C=N/NC(N)=O | 17% | ? | 11% | -29% | 2.1µM* | 9%
Cc1ccc(-c2n[nH]c3c2C(c2ccccc2)N(c2ccc(C(=O)O)cc2)C3=O)cc1 (centres undefined) | 4% | i | -29% | 6% | i | -26%
COCc1cc(=O)n2[nH]c(C)c(-c3ccc(Cl)cc3)c2n1 | -11% | ? | ? | 14µM* | ? | -23%
COc1ccc(CNC(=O)CCS(=O)(=O)c2ccc(Br)cc2)cc1 | 4% | i | 16% | 9% | i | 16%
CCOC(=O)N/N=C/c1c(C)nn(-c2cccc(C(F)(F)F)c2)c1Cl | -31% | 2.1µM* | 2.3µM* | -41% | 2.6µM* | 3.3µM*
O=C(CCc1nc2ccccc2c(=O)[nH]1)NCc1cccc(Cl)c1 | 6% | ? | ? | -24% | i | 21µM*
CCN(CCCNC(=O)c1nn(-c2ccc(OC)c(Cl)c2)c(=O)c2c1c1ccccc1n2C)c1ccccc1 | -10% | i | . | -12% | i | .
Cc1cccc(Oc2ccccc2NC(=O)CSCC(=O)Nc2cc(C)on2)c1 | 0% | ? | -25% | -24% | 7.3µM* | -11%
COc1ccc(CNCCSc2nnnn2-c2ccccc2)cc1 | -3% | i | . | -21% | i | .
CCC(Oc1ccccc1)C(=O)Nc1cc(-c2cccc(C)c2)nn1-c1ccccc1 (centres undefined) | -7% | i | . | -6% | i | .
CSc1cc(-c2ccccc2)n(Cc2ccccc2Cl)c(=O)c1C#N | 15% | 4.6µM* | 0% | -2% | ? | 1%
O=C(Nc1ccc(-c2csc(Nc3ccccc3)n2)cc1)c1cc([N+](=O)[O-])cc(C(F)(F)F)c1 | ? | 15µM* | -16% | -13% | ? | 1%
Cc1ccc(S(=O)(=O)N2CCN(c3nc(-c4cccs4)nc4cccnc34)CC2)cc1 | 7% | i | . | 4% | i | .
Cc1cccc(-c2nc(CSCC(=O)NCCCN3CCOCC3)c(C)o2)c1 | 2% | i | -4% | 1% | ? | 4%
COc1ccc(-c2c(-c3cc(OC)cc(OC)c3)n(C)c3ccc(-c4cnc(OC)nc4)cc23)cc1 | 4% | i | 0% | -5% | i | -3%
CCc1ccc2ncc3c(-c4ccc(F)cc4)nn(CC(=O)NC4CCCCC4)c3c2c1 | -8% | . | . | -4% | . | .
CC1(C(=O)O)CCCN(C(=O)c2cccnc2Oc2ccccc2)C1 (centres undefined) | -11% | i | 22% | 1% | i | 29%
CCOC(=O)c1ccc(NC(=O)CN2C(=O)CC(c3ccc(C)c(C)c3)=Nc3ccccc32)cc1 | -8% | i | . | -28% | i | .
Cc1ccc(OCC(=O)Nc2nnc(S(=O)(=O)N3c4ccccc4CC3C)s2)cc1 (centres undefined) | ? | i | . | -40% | i | .
